According to ChEMBL document CHEMBL1961873, “Compounds: GSK PKIS; Assays: Nanosyn kinase panel” (2012):

Columns and labels:
[1] = target: Serine/threonine-protein kinase MRCK alpha (Homo sapiens) (UniProt Q5VT25); settings: at 0.1 µM
[2] = target: Serine/threonine-protein kinase MRCK alpha (Homo sapiens) (UniProt Q5VT25); settings: at 1 µM
[3] = target: Serine/threonine-protein kinase MRCK beta (Homo sapiens) (UniProt Q9Y5S2); settings: at 0.1 µM
[4] = target: Serine/threonine-protein kinase MRCK beta (Homo sapiens) (UniProt Q9Y5S2); settings: at 1 µM
[5] = target: Ribosomal protein S6 kinase alpha-5 (Homo sapiens) (UniProt O75582); settings: at 0.1 µM
[6] = target: Ribosomal protein S6 kinase alpha-5 (Homo sapiens) (UniProt O75582); settings: at 1 µM
[7] = target: Ribosomal protein S6 kinase alpha-4 (Homo sapiens) (UniProt O75676); settings: at 0.1 µM
Sequence of Ribosomal protein S6 kinase alpha-4 (Homo sapiens) (O75676 whole entry, looked up): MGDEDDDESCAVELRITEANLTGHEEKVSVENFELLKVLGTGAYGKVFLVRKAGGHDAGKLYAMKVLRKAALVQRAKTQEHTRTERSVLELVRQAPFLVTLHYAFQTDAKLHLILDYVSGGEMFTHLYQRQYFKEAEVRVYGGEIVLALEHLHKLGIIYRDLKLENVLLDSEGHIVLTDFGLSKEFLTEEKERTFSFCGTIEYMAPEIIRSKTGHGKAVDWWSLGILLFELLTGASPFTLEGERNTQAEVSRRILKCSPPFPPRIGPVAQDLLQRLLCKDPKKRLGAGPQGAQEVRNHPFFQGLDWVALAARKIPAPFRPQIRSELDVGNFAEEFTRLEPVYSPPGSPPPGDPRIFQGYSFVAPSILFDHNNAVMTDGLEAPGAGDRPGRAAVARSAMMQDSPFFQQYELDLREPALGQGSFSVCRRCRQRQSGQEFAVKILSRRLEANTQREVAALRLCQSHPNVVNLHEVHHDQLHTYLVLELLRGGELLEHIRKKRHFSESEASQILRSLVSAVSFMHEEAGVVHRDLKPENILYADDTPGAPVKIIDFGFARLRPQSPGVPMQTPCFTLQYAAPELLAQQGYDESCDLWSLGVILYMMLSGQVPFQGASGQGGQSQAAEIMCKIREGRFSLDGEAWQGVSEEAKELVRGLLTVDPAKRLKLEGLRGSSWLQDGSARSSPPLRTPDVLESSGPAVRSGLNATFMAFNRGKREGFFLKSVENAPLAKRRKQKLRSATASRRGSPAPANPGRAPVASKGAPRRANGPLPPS

[8] = target: Ribosomal protein S6 kinase alpha-4 (Homo sapiens) (UniProt O75676); settings: at 1 µM
[9] = target: Ribosomal protein S6 kinase beta-1 (Homo sapiens) (UniProt P23443); settings: at 0.1 µM
Sequence of Ribosomal protein S6 kinase beta-1 (Homo sapiens) (P23443 whole entry, looked up): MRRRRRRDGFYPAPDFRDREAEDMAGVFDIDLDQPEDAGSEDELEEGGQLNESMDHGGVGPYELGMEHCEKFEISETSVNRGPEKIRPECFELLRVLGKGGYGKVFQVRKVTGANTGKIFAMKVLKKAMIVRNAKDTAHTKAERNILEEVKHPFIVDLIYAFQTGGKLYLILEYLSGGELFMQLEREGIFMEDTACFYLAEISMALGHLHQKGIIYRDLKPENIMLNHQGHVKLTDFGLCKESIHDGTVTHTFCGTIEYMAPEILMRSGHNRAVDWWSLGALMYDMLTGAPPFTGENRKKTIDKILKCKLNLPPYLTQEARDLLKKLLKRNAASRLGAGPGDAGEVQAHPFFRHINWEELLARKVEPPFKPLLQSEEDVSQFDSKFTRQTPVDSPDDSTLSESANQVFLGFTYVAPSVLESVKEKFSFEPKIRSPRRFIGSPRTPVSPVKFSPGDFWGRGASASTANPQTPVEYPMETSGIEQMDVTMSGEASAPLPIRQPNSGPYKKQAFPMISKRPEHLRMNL

[10] = target: Ribosomal protein S6 kinase beta-1 (Homo sapiens) (UniProt P23443); settings: at 1 µM
[11] = target: T1, 3-phosphoinositide-dependent protein kinase 1 (Homo sapiens) (UniProt O15530); settings: at 0.1 µM;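 note: values are mean inhibition of PDK1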
T1 sequence (whole entry): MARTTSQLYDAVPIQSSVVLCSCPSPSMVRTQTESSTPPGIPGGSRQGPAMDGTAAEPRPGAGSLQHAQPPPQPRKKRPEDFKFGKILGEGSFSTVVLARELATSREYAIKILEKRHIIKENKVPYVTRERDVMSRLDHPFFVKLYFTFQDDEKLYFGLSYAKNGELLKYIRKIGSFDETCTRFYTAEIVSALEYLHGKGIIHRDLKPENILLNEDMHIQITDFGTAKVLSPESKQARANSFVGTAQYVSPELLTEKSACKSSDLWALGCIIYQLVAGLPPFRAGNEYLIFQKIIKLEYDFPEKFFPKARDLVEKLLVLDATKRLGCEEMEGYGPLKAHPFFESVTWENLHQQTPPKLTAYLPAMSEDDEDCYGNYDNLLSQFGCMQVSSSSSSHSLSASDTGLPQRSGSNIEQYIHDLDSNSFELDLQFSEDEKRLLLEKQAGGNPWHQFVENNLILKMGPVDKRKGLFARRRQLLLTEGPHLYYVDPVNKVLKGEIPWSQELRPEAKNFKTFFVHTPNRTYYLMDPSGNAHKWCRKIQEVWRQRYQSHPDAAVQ

[12] = target: cAMP-dependent protein kinase catalytic subunit alpha (Homo sapiens) (UniProt P17612); settings: at 0.1 µM
[13] = target: cAMP-dependent protein kinase catalytic subunit alpha (Homo sapiens) (UniProt P17612); settings: at 1 µM
[14] = target: Protein kinase C alpha type (Homo sapiens) (UniProt P17252); settings: at 0.1 µM
[15] = target: Protein kinase C alpha type (Homo sapiens) (UniProt P17252); settings: at 1 µM
[16] = target: Protein kinase C beta type (Homo sapiens) (UniProt P05771); settings: at 0.1 µM
[17] = target: Protein kinase C beta type (Homo sapiens) (UniProt P05771); settings: at 1 µM
[18] = target: Protein kinase C eta type (Homo sapiens) (UniProt P24723); settings: at 0.1 µM
[19] = target: Protein kinase C eta type (Homo sapiens) (UniProt P24723); settings: at 1 µM
[20] = target: Protein kinase C gamma type (Homo sapiens) (UniProt P05129); settings: at 0.1 µM;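 note: values are mean percent inhibition of PKC gamma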

Sequence of Serine/threonine-protein kinase MRCK alpha (Homo sapiens) (Q5VT25 whole entry): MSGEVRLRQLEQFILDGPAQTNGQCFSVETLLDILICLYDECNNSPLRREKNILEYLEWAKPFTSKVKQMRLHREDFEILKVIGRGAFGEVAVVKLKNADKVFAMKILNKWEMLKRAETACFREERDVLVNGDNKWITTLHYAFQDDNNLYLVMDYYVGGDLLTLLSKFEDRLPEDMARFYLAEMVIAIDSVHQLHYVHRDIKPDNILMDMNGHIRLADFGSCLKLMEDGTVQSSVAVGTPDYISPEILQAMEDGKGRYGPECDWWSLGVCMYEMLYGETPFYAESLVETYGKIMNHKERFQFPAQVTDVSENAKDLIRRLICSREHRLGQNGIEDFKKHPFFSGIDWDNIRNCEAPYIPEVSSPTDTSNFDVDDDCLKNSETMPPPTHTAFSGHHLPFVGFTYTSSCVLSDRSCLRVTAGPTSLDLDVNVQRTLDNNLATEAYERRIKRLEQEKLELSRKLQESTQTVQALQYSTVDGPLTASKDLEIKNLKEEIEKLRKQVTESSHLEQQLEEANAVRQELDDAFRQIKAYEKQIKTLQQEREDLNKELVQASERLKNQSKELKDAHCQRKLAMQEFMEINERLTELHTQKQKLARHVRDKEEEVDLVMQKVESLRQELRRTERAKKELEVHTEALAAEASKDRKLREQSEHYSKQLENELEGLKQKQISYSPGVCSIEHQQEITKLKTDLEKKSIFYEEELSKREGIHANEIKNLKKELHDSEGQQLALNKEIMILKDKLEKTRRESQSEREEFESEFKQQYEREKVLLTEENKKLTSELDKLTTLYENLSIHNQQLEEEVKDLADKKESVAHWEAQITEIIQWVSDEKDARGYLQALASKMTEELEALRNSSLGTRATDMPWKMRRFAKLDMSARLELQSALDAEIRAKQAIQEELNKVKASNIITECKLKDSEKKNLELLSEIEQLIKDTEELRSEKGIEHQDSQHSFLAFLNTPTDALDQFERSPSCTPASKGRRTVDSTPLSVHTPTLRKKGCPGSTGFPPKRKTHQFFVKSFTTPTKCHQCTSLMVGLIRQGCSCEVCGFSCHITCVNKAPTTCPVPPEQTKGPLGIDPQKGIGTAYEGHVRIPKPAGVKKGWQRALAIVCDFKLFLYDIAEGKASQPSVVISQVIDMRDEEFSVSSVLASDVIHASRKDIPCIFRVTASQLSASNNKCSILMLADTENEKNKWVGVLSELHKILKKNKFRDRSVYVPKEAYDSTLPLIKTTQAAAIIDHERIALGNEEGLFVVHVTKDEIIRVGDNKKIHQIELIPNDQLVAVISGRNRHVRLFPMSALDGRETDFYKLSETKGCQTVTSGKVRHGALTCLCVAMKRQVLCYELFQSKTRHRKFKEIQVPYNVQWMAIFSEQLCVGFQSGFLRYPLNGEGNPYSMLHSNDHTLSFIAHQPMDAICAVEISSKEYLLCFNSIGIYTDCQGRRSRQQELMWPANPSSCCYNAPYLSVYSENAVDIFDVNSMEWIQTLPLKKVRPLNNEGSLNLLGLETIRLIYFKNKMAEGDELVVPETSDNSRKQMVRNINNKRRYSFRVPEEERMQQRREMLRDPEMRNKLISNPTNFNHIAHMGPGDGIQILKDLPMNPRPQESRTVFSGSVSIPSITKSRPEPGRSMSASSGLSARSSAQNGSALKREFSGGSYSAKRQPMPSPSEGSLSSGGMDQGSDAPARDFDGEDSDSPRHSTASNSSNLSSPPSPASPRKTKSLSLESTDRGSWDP
Sequence of Serine/threonine-protein kinase MRCK beta (Homo sapiens) (Q9Y5S2 whole entry): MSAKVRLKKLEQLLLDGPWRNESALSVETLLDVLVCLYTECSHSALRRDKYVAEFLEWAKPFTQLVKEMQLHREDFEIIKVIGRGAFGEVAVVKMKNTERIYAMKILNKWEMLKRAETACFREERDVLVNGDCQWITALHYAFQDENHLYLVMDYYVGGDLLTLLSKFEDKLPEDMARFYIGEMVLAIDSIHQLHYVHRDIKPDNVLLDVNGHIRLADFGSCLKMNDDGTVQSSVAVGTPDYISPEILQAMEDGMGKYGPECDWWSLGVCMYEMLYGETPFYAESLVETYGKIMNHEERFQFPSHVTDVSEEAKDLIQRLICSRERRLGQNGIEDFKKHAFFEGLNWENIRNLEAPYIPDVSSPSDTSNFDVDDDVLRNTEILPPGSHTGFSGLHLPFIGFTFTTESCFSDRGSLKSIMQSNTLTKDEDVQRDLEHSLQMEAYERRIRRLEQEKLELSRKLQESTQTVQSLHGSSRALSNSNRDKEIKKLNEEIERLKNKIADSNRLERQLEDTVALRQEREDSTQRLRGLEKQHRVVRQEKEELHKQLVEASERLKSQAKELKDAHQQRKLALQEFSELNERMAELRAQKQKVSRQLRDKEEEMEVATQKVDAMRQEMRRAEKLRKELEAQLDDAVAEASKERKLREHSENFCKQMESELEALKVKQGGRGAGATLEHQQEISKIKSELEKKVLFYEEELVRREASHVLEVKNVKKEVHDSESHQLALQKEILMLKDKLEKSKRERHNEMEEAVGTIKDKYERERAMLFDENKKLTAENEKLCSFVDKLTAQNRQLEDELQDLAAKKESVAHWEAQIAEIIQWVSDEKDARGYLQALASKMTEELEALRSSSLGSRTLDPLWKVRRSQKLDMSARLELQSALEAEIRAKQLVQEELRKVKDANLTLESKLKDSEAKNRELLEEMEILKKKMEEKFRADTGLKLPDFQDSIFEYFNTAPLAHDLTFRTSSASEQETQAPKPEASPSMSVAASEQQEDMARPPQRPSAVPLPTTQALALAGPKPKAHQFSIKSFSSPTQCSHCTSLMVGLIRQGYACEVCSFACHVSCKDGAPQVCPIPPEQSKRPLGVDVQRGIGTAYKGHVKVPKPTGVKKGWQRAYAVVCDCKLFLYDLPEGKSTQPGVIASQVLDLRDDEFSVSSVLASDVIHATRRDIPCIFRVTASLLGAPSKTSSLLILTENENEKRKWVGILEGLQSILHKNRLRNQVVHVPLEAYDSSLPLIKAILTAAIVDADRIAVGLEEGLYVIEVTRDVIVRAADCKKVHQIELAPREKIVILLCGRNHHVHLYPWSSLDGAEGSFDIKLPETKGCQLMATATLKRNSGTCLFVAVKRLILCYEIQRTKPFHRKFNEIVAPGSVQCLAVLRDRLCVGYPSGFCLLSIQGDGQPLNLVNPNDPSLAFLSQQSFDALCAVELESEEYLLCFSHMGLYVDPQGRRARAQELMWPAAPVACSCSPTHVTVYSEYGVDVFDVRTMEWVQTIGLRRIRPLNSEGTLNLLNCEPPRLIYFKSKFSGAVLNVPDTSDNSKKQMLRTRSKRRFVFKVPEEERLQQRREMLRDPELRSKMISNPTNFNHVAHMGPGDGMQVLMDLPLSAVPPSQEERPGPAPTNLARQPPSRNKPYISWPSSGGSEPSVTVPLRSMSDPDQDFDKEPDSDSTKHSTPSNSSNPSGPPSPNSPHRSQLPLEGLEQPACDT

O=C(O[C@H]1CN[C@H](C#Cc2cc3ncnc(Nc4ccc(Cc5ccccc5)cc4)c3s2)C1)N1CCOCC1
inhibition [1]: -1.95% | inhibition [2]: 0.21% | inhibition [3]: 1.54% | inhibition [4]: 4.12% | inhibition [5]: 4.51% | inhibition [6]: 3.65% | inhibition [7]: 3.21% | inhibition [8]: 3.94% | inhibition [9]: 1.97% | inhibition [10]: 1.38% | inhibition [11]: -1.22% | inhibition [12]: 4.03% | inhibition [13]: 5.91% | inhibition [14]: 0.96% | inhibition [15]: 4.81% | inhibition [16]: 2.02% | inhibition [17]: 4.66% | inhibition [18]: 2.47% | inhibition [19]: 4.45% | inhibition [20]: 4.28%

CC(C)(CO)CNC(=O)c1ccc2c(c1)/C(=N/Nc1ccc(S(N)(=O)=O)cc1)C(=O)N2
inhibition [1]: -0.66% | inhibition [2]: -2.01% | inhibition [3]: 0.21% | inhibition [4]: 1.07% | inhibition [5]: 0.88% | inhibition [6]: 0.97% | inhibition [7]: 1.15% | inhibition [8]: 6.02% | inhibition [9]: -0.13% | inhibition [10]: 2.2% | inhibition [11]: 13.1% | inhibition [12]: 0.87% | inhibition [13]: 1.58% | inhibition [14]: -0.39% | inhibition [15]: 0.27% | inhibition [16]: -0.69% | inhibition [17]: 0.02% | inhibition [18]: 2.86% | inhibition [19]: -0.08% | inhibition [20]: 1.72%

CC(=O)Nc1cccc(C#Cc2cncnc2Nc2ccc(OCc3cccc(F)c3)c(Cl)c2)c1
inhibition [1]: 1.39% | inhibition [2]: 0.82% | inhibition [3]: 1.53% | inhibition [4]: 1.93% | inhibition [5]: -3.6% | inhibition [6]: -3.85% | inhibition [7]: 1.16% | inhibition [8]: 2.5% | inhibition [9]: 2.04% | inhibition [10]: 2.07% | inhibition [11]: 2.17% | inhibition [12]: 2.17% | inhibition [13]: 4.12% | inhibition [14]: 0.9% | inhibition [15]: 2.2% | inhibition [16]: 0.65% | inhibition [17]: 0.21% | inhibition [18]: 0.22% | inhibition [19]: -0.44% | inhibition [20]: 3.94%

NC(=O)c1sc(-n2cnc3ccc(C(F)(F)F)cc32)cc1OCc1ccccc1Br
inhibition [1]: -0.03% | inhibition [2]: 1.97% | inhibition [3]: 0.62% | inhibition [4]: 3.16% | inhibition [5]: 4.33% | inhibition [6]: 4.75% | inhibition [7]: 3.18% | inhibition [8]: 5.34% | inhibition [9]: 1.25% | inhibition [10]: 2.28% | inhibition [11]: 2.61% | inhibition [12]: 3.12% | inhibition [13]: 6.29% | inhibition [14]: 0.78% | inhibition [15]: 1.26% | inhibition [16]: -0.05% | inhibition [17]: 1.5% | inhibition [18]: -0.93% | inhibition [19]: 1.21% | inhibition [20]: -0.86%

CNC(=O)c1cc(-c2ccc(F)cc2)cc(-c2ccc(S(=O)(=O)N3CCCC3)cc2)c1N
inhibition [1]: 1.92% | inhibition [2]: 0.6% | inhibition [3]: -1.06% | inhibition [4]: -0.2% | inhibition [5]: 9.11% | inhibition [6]: 8.3% | inhibition [7]: 1.23% | inhibition [8]: 1.99% | inhibition [9]: 0.63% | inhibition [10]: 1.47% | inhibition [11]: 1.46% | inhibition [12]: 0.9% | inhibition [13]: 0.32% | inhibition [14]: 0.46% | inhibition [15]: 1.02% | inhibition [16]: -0.39% | inhibition [17]: 0.24% | inhibition [18]: 3.68% | inhibition [19]: 1.41% | inhibition [20]: 2.34%

Cc1cccc2c1NC(=O)/C2=N\Nc1ccc(S(N)(=O)=O)cc1
inhibition [1]: -1.02% | inhibition [2]: -1.52% | inhibition [3]: 1.33% | inhibition [4]: 2.51% | inhibition [5]: 2.97% | inhibition [6]: 4.06% | inhibition [7]: 1.89% | inhibition [8]: 3.82% | inhibition [9]: 1.66% | inhibition [10]: 2.26% | inhibition [11]: 2.44% | inhibition [12]: 1.54% | inhibition [13]: 2.59% | inhibition [14]: 0.55% | inhibition [15]: 5.16% | inhibition [16]: 0.49% | inhibition [17]: -1.37% | inhibition [18]: 4.66% | inhibition [19]: 3.34% | inhibition [20]: -3%
